Experimental findings from PubChem BioAssay AID1961 (Sanford-Burnham Center for Chemical Genomics, 2009) are described below.

Screen size: about 290,000 compounds; about 140 (0.048%) were called active.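 The calls were made as follows: active = activation above 40% with more than 50 cells counted in the well; inconclusive = wells holding fewer than 50 cells, flagged as toxic or sparse; inactive = the rest.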 The entries come from a sample that favours actives as a whole.

Test [1] is described as follows: selective activators of receptor GPR55 – imaging, U2OS cells, beta-arrestin-GFP redistribution, primary screen (AID 1961).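 Also: U2OS osteosarcoma cells stably expressing GPR55 and beta-arrestin-GFP.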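 As to activation: plate controls were DMSO negative control for no effect and LPI positive control for full effect.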 The settings on record: measured here: cytotoxicity, cells analyzed, at 10 µM.
Test [2] deals with G-protein coupled receptor 55 (Homo sapiens) (UniProt Q9Y2T6). Described as above. The note with it: at 10 µM, stronger effect = higher value.
G-protein coupled receptor 55 (Homo sapiens), sequence (Q9Y2T6 whole entry, looked up): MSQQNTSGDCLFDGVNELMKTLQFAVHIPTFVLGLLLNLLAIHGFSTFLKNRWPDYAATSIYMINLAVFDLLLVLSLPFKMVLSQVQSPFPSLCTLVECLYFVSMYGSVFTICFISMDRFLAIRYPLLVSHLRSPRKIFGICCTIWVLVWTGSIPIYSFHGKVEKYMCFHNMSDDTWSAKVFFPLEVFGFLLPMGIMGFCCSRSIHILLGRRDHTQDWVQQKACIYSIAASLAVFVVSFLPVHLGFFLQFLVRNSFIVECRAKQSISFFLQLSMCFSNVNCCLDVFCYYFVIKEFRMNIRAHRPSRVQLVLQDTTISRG

As for `COc1ccc(CN2C(=O)c3ccccc3C2=O)cc1`, in test [1], the cell count amounted to 379 cells. Besides, the activation in test [2] is 0.6% (inactive).
For `COc1ccc2cc(CCNC(=O)C3CCCC3)c(=O)[nH]c2c1`, in that order: 307 cells and -0.1% (inactive).
For `CCc1nn(CC(=O)NCCc2ccc(Cl)cc2)c(=O)c2cccn12`, in that order: 343 cells and 0% (inactive).
For `COc1cccc(-c2nnc3n2N=C(c2cc(OC)ccc2OC)CS3)c1`, the cell count in test [1] is 449 cells. The activation in test [2] was -0.1% (inactive).
For `COc1cc(/C=C/C(=O)Oc2coc(CSc3ncccn3)cc2=O)cc(OC)c1OC`, in that order: 281 cells and -0.2% (inactive).
In test [1], `Nc1cccnc1Sc1ccc(Cl)cc1` registered a cell count of 377 cells. The activation in test [2] was 0% (inactive).
Taken in the same sequence, the figures for `COc1ccc(CNC(=O)CN(C(=O)c2csnn2)c2ccccc2F)cc1` were 338 cells and -0.1% (inactive).
Taken in the same sequence, the figures for `CC(=O)Nc1cccc(/C(C)=N/NC(=O)c2cccs2)c1` were 330 cells and -0.4% (inactive).
Taken in the same sequence, the figures for `COc1ccccc1C(=O)NC(=S)/C=C1/N(C)c2ccccc2C1(C)C` were 278 cells and 91% (active).
In turn, `Cc1c(Cl)c(=O)oc2cc(OCC(=O)NCc3cccs3)ccc12` displayed a cell count in test [1] of 357 cells. In addition, the activation in test [2] was 0% (inactive).
Taken in the same sequence, the figures for `Cc1ccc(/C=N/Nc2ccc3c(C(F)(F)F)cc(C(F)(F)F)nc3n2)cc1` were 447 cells and -0.2% (inactive).
For `Cc1cccc2cc3c(N)c(C(=O)N4CCCc5ccccc54)sc3nc12`, in that order: 244 cells and 0.1% (inactive).
Taken in the same sequence, the figures for `COc1ccc2nc(C)cc(SCC(=O)N/N=C/c3ccco3)c2c1` were 330 cells and 0.2% (inactive).
In test [1], `O=c1cnnc(SCc2ccc([N+](=O)[O-])cc2)[nH]1` came in with a cell count of 243 cells. In addition, in test [2], the activation is 0.2% (inactive).
For `COc1ccc(Nc2ncc3c(n2)CC(c2ccccc2)CC3=O)cc1` (configuration not stated), in that order: 306 cells and -0.1% (inactive).
For `CC(C)(C)NC(=O)COC(=O)c1cc(Br)ccc1Cl`, in that order: 284 cells and -0.3% (inactive).
On to `Cn1c(SCC(=O)NNC(=O)Nc2ccc(Cl)cc2)nnc1-c1ccccc1`, for which, in test [1], the cell count is 332 cells. In test [2], the activation was -0.1% (inactive).
In turn, `COc1cc2c3nnc(-c4ccc(F)cc4)c-3cn(Cc3ccccc3F)c2cc1OC` returned a cell count in test [1] of 274 cells. In addition, the activation in test [2] was 76.7% (active).
For `CCC1(C)Cc2c(sc3c2c(=O)n(C)c2nnc(SCCc4ccccc4)n32)CO1` (configuration not stated), in that order: 322 cells and -0.2% (inactive).
Taken in the same sequence, the figures for `CC(C)OCCCNC(=O)Cc1ccc(F)cc1` were 376 cells and -0.2% (inactive).
For `CCOC(=O)CSc1nc2c([nH]c3ccccc32)c(=O)n1C`, in that order: 345 cells and -0.1% (inactive).
